# In PubChem BioAssay (NCATS):
# Values joined by “and” are separate entries in the source; they are usually repeats but may differ in a detail not shown here. Equal values may be shown once. Records with an inconclusive call do not appear. Entries that show only a call come without a potency. Active and inactive are the calls of the source. Unless noted, the call rests on the fitted dose curve; in most records, active means well fitted curve in the direction sought with a large enough effect; inconclusive means small, poorly fitted or top-dose-only effect, or another doubt; inactive means no such curve, though single readings can be large; an effect the other way counts as inactive or inconclusive.
# Experiments:
# [1] = molecular target: Alpha-galactosidase A (Homo sapiens) (UniProt P06280); experiment: Counterscreen for Glucocerebrosidase Inhibitors: qHTS Assay for Human alpha-Galactosidase at pH 4.5 (AID 992)
# In short: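 Concentration-response curves (0.7 nM to 77 uM final) were modeled with the Hill equation to give AC50. Reactions: 2 nM enzyme, 80 uM fluorogenic alpha-galactoside, pH 4.5 citric acid buffer, 20 min, room temperature.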
# [2] = molecular target: alpha-glucosidase (Oryza sativa, rice) (UniProt Q653V4); experiment: Counterscreen for Glucocerebrosidase Inhibitors: qHTS Assay for Rice alpha-Glucosidase at pH 5.0 (AID 997)
# In short: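 Rice alpha-glucosidase (4 nM final) with 400 uM 4-methylumbelliferyl-alpha-D-glucopyranoside in citrate buffer pH 5.0, 20 min at room temperature, stopped at pH 10; fluorescence 365/440 nm, compounds 0.7 nM–77 uM, AC50 from Hill fits.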
# [3] = qHTS Assay for Lipid Storage Modulators (AID 1519; calls by dose curve); settings: Drosophila S3 cells, BODIPY lipid droplet/cell ratio, laser cytometry, cells loaded with oleic acid
# In short: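 Cells seeded at 5,000 per well were treated with compounds over a concentration series and loaded with oleic acid (400 uM, as added). Lipid droplet fluorescence (488 nm excitation, 500-530 nm channel) was read by laser-scanning cytometry and normalized to 20 uM Triacsin C.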
# [4] = molecular target: DNA repair nuclease/redox regulator APEX1 (Homo sapiens) (UniProt P27695); experiment: qHTS Validation Assay for Inhibitors of the Human Apurinic/apyrimidinic Endonuclease 1 (APE1) (AID 1705;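 further: TAMRA fluorescence gain over two minutes as APE1 cuts a quenched THF abasic duplex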)
# In short: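 Human APE1 was preincubated with compound for 15 min at room temperature, then 50 nM (final) THF-abasic double-stranded DNA substrate bearing 5'-TAMRA and 3'-BHQ-2 was added. Incision-driven fluorescence rise (ex 525/em 598 nm) was read kinetically.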
# [5] = Counterscreen for APE1 Inhibitors: Fluorescent Dye Displacement Validation Assay (AID 1707)
# In short: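 Assay buffer: Tris-HCl pH7.5 with 50mM NaCl, 2 mM MgCl2, 0.01% Tween-20. Dye 250 nM, duplex 50 nM final. Readout: decrease in ThO endpoint fluorescence, 480 nm excitation, 540 nm emission.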
# [6] = molecular target: Endonuclease 4 (Escherichia coli (strain K12)) (UniProt P0A6C1); experiment: Counterscreen for APE1 Inhibitors: qHTS Validation Assay for Inhibitors of Endonuclease IV (AID 1708)
# In short: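 E. coli EndoIV at 2 nM final, preincubated 15 min at room temperature with compound, then 50 nM TAMRA/BHQ-2 THF abasic-site duplex added. Buffer: 50 mM Tris-HCl pH 7.5, 50 mM NaCl, 2 mM MgCl2, 1 mM DTT, 0.01% Tween-20. Kinetic fluorescence increase, third minus first read.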
# [7] = qHTS for differential inhibitors of proliferation of Plasmodium falciparum line 7G8 (AID 1815);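 further: parasite growth measured after three days of incubation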; further: potency means the concentration at half of the fitted maximal effect
# [8] = qHTS for differential inhibitors of proliferation of Plasmodium falciparum line GB4 (AID 1816); settings: Potency: Plasmodium falciparum GB4 proliferation inhibition;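 further: parasite growth measured after 72 h incubation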; further: potency means the concentration at half of the fitted maximal effect
# [9] = qHTS for differential inhibitors of proliferation of Plasmodium falciparum line 3D7 (AID 1876); further: potency means the concentration at half of the fitted maximal effect
# [10] = qHTS for differential inhibitors of proliferation of Plasmodium falciparum line D10 (AID 1877);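 further: parasites grown with compound for 72 h before DNA staining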; further: potency means the concentration at half of the fitted maximal effect
# [11] = qHTS for differential inhibitors of proliferation of Plasmodium falciparum line W2 (AID 1883); settings: Potency: Plasmodium falciparum W2 proliferation inhibition;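 further: parasites grown with compound for 72 h before lysis and staining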; further: potency means the concentration at half of the fitted maximal effect
# [12] = qHTS for differential inhibitors of proliferation of Plasmodium falciparum line HB3 (AID 1886); settings: Potency: Plasmodium falciparum HB3 proliferation inhibition;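 further: parasites grown with compound for 72 h before SYBR Green readout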; further: potency means the concentration at half of the fitted maximal effect
# [13] = molecular target: Ferritin light chain (Equus caballus) (UniProt P02791); experiment: qHTS Validation Assay for Identification of Novel General Anesthetics (AID 2323)
# In short: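 Competitive displacement of profluorescent 1-aminoanthracene (1-AMA, 50% saturated solution in PBS) from 10 uM horse-spleen apoferritin. Compounds incubated 10 min at room temperature; fluorescence read at 380 nm excitation/535 nm emission, normalized to free 1-AMA and complex, fitted with four-parameter Hill equation.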
# [14] = molecular target: ATP-dependent DNA helicase Q1 (Homo sapiens) (UniProt P46063); experiment: qHTS Validation Assay for Inhibitors of RecQ-Like Dna Helicase 1 (RECQ1) (AID 2353)
# In short: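 50 nM RECQ1T1 preincubated 15 min with compound in Tris pH 8.0 buffer with MgCl2, DTT, Tween-20 and 2.5 ug/ml poly(dI-dC); started with 200 nM TAMRA/BHQ-2 forked duplex and 2 mM ATP. Unwinding read as fluorescence (525/598 nm), two reads 2 h apart.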
# [15] = Cell Viability - LYMP2-020 (AID 986); further: nearly all actives have a fitted effect of over 55% in size
# In short: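 Human lymphoblastoid LYMP2-020 cells (2500/well) preincubated 5 h at 37 C, then treated 24 h at 37 C. Viability measured as intracellular ATP by CellTiter-Glo luminescence after 30 min at room temperature; AC50 from Hill fits.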
# [16] = Cell Viability - LYMP2-022 (AID 987); further: nearly all actives have a fitted effect of over 55% in size
# In short: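 LYMP2-022 lymphoblastoid cells (2500/well, complete medium) were treated with compounds for 24 hours at 37 C; intracellular ATP was then read by CellTiter-Glo luminescence after 30 min at room temperature. AC50 values were derived from Hill-equation fits.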
# [17] = Cell Viability - LYMP2-026 (AID 989); further: nearly all actives have a fitted effect of over 50% in size
# In short: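 Human lymphoblastoid LYMP2-026 cells, 2500/well, exposed to compound 24 h at 37 C in complete medium. Viability as intracellular ATP by CellTiter-Glo luminescence; AC50 from Hill fits of qHTS concentration-response.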
# [18] = qHTS Assay for Identification of Small Molecule Inducers of Hypoxia Response (AID 2120; active means well fitted curve in the direction sought with a large enough effect in the signal ratio, with a control signal flat, not every such curve was filed as active; the % refers to the signal ratio)
# In short: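 HRE-bla ME-180 cells in Opti-MEM with 0.5% dialyzed FBS, pre-plated 4-5 h, then compound titration for 17 h at 37 degrees Celsius. CCF4 loaded 2.5 h at room temperature; 460/530 nm ratio gave %Activity and AC50 for induction.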
# [19] = measured here: cell count channel max response
# [20] = measured here: lipid channel max response
# Sequence of DNA repair nuclease/redox regulator APEX1 (Homo sapiens) (P27695 whole entry, looked up): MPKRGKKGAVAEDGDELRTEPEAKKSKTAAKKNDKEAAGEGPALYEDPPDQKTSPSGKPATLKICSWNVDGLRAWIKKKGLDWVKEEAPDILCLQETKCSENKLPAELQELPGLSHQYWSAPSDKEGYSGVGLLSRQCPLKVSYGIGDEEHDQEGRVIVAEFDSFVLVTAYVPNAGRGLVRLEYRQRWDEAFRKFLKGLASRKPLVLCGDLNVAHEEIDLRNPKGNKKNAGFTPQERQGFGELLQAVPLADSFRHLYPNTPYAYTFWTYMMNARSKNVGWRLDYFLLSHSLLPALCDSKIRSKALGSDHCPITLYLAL
# Sequence of Alpha-galactosidase A (Homo sapiens) (P06280 whole entry, looked up): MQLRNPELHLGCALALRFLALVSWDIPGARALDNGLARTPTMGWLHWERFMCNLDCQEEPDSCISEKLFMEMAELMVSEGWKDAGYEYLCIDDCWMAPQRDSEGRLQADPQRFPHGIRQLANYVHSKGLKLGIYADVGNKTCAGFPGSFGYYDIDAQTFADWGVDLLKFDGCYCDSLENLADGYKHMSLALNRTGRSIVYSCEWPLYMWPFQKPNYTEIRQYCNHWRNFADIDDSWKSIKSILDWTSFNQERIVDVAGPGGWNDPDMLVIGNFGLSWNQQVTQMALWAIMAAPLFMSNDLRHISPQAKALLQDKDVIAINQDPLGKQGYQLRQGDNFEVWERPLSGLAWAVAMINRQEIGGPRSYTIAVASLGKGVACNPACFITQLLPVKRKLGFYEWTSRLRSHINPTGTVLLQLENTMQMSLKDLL
# Sequence of ATP-dependent DNA helicase Q1 (Homo sapiens) (P46063 whole entry, looked up): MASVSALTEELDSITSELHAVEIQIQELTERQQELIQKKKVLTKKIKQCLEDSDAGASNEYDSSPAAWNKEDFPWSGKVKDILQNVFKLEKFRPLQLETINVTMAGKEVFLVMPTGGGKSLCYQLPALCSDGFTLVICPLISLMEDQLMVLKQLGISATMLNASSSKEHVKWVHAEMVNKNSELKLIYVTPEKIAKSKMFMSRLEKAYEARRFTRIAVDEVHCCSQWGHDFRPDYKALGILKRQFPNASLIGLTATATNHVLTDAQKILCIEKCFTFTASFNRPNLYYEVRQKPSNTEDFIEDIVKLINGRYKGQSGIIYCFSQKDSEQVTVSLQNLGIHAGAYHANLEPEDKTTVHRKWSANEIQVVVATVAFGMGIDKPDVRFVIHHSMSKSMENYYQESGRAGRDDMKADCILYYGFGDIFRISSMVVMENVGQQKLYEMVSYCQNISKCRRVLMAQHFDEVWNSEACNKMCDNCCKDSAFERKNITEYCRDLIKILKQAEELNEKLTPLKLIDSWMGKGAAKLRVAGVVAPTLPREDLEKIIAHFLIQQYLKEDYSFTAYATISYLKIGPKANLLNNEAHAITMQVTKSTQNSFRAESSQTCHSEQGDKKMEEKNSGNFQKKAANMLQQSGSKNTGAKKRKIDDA
# Sequence of Ferritin light chain (Equus caballus) (P02791 2-175 limits assumed): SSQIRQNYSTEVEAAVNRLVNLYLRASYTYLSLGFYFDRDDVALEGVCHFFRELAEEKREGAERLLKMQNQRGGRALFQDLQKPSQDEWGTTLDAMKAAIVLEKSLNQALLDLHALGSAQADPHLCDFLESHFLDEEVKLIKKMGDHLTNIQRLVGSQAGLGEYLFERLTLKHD
smiles,measurement,setting,value
C[N+](C)(C)CCCCCC[N+](C)(C)C,outcome,[1],inactive
same,outcome,[2],inactive
same,"activity change, negative = inhibition",[3]; at 25.7 µM (top of the series),-1.97% (inactive)
same,"activity change, negative = inhibition",[3]; at 57.5 µM (top of the series),11.8% (inactive) and 0.867% (inactive) and 2.49% (inactive)
same,outcome,[4],inactive
same,outcome,[5],inactive
same,outcome,[6],inactive
same,Potency,[7],inactive
same,Potency,[8],inactive
same,Potency,[9],inactive
same,Potency,[10],inactive
same,Potency,[11],inactive
same,Potency,[12],inactive
same,outcome,[13],inactive
same,outcome,[14],inactive
O=c1cc(-c2ccc(O)cc2)oc2cc(O)cc(O)c12,outcome,[1],inactive
same,outcome,[2],inactive
same,"activity change, negative = inhibition",[3]; at 57.5 µM (top of the series),5.85% (inactive) and 0.858% (inactive) and 6.23% (inactive)
same,max response,[3]; [19],-3.26% and -4.54% and 14.7%
same,max response,[3]; [20],4.46% and -2.56% and 22.7%
same,Potency,[7],11.2 µM (active)
same,Potency,[8],14.1 µM (active)
same,Potency,[9],12.6 µM (active)
same,Potency,[11],10 µM (active)
same,Potency,[12],11.2 µM (active)
same,outcome,[14],inactive
CC(C)OC(=O)C(C)(C)Oc1ccc(C(=O)c2ccc(Cl)cc2)cc1,outcome,[1],inactive
same,outcome,[2],inactive
same,"activity change, negative = inhibition",[3]; at 25.7 µM (top of the series),-4.12% (inactive)
same,max response,[3]; [19],-11.4%
same,max response,[3]; [20],-14.8%
same,outcome,[4],inactive
same,outcome,[14],inactive
COC(=O)[C@@H]1[C@H]2C[C@H]3c4[nH]c5ccccc5c4CCN3C[C@@H]2CC[C@@H]1O,outcome,[4],inactive
same,outcome,[5],inactive
same,outcome,[6],inactive
same,outcome,[13],inactive
same,outcome,[14],inactive
CCn1cc(C(=O)O)c(=O)c2ccc(C)nc21,Potency,[15],inactive
same,Potency,[16],inactive
same,Potency,[17],inactive
C[N+](C)(C)CC(=O)O,outcome,[1],inactive
same,outcome,[2],inactive
CCN(CC)CCNC(=O)c1ccc(N)cc1,outcome,[1],inactive
same,outcome,[2],inactive
same,outcome,[4],inactive
same,outcome,[5],inactive
same,outcome,[6],inactive
same,Potency,[7],inactive
same,Potency,[8],inactive
same,Potency,[9],inactive
same,Potency,[10],inactive
same,Potency,[11],inactive
same,Potency,[12],inactive
same,outcome,[13],inactive
same,outcome,[14],inactive
CCN(CC)C(=O)c1ccc(O)c(OC)c1,outcome,[1],inactive
same,outcome,[2],inactive
same,"activity change, negative = inhibition",[3]; at 25.7 µM (top of the series),0.695% (inactive)
same,max response,[3]; [19],14.3%
same,max response,[3]; [20],14.5%
same,outcome,[4],inactive
same,outcome,[5],inactive
same,outcome,[6],inactive
same,Potency,[7],inactive
same,Potency,[8],inactive
same,Potency,[9],inactive
same,Potency,[10],inactive
same,Potency,[11],inactive
same,Potency,[12],inactive
same,outcome,[13],inactive
same,outcome,[14],inactive
CC(C)NCC(O)COc1cccc2[nH]ccc12 (stereo not given),outcome,[1],inactive
same,outcome,[2],inactive
same,"activity change, negative = inhibition",[3]; at 57.5 µM (top of the series),10.5% (inactive)
same,max response,[3]; [19],-0.51%
same,max response,[3]; [20],13.4%
same,outcome,[4],inactive
same,outcome,[5],inactive
same,outcome,[13],inactive
same,outcome,[14],inactive
CN(C)CCC(c1ccccc1)c1ccccn1 (stereo not given),Potency,[15],inactive
same,Potency,[16],inactive
same,Potency,[17],inactive
same,"activity change, negative = inhibition",[3]; at 57.5 µM (top of the series),5.69% (inactive)
same,max response,[3]; [19],23.2%
same,max response,[3]; [20],33.1%
same,outcome,[4],inactive
same,outcome,[5],inactive
same,outcome,[6],inactive
same,Potency,[8],5.62 µM (active)
same,Potency,[9],inactive
same,Potency,[10],inactive
same,Potency,[11],3.55 µM (active)
same,Potency,[12],inactive
same,outcome,[13],inactive
same,outcome,[14],inactive
O=C(O)c1cc(O)c2c(c1)C(=O)c1cccc(O)c1C2=O,Potency,[15],inactive
same,Potency,[16],inactive
same,Potency,[17],inactive
same,"activity change, negative = inhibition",[3]; at 57.5 µM (top of the series),8.11% (inactive)
same,max response,[3]; [19],13.4%
same,max response,[3]; [20],21.8%
same,outcome,[18],inactive
O=c1[nH]cnc2c1ncn2[C@H]1CC[C@@H](CO)O1,Potency,[15],inactive
same,Potency,[16],inactive
same,Potency,[17],inactive
same,outcome,[18],inactive
O=C(O)CCc1nc(-c2ccccc2)c(-c2ccccc2)o1,outcome,[1],inactive
same,outcome,[2],inactive
same,"activity change, negative = inhibition",[3]; at 25.7 µM (top of the series),0.686% (inactive)
same,max response,[3]; [19],0.745%
same,max response,[3]; [20],2.18%
same,outcome,[4],inactive
same,outcome,[5],inactive
same,outcome,[6],inactive
same,outcome,[13],inactive
same,outcome,[14],inactive
CC1(C)CCC2=C(O1)c1ccccc1C(=O)C2=O,outcome,[1],inactive
same,outcome,[2],inactive
same,outcome,[4],inactive
same,outcome,[5],inactive
same,outcome,[6],inactive
same,Potency,[7],3.55 µM (active)
same,Potency,[8],3.98 µM (active)
same,Potency,[9],10 µM (active)
same,Potency,[10],11.2 µM (active)
same,Potency,[11],7.08 µM (active)
same,Potency,[12],12.6 µM (active)
same,outcome,[14],inactive
